# From PubChem BioAssay
# Inconclusive results are not listed. Activity calls are given as the source filed them.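 How the source made its calls, unless noted: active means normalized viability below 100% at a tested concentration; inactive means the rest.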
# Experiments:
# [1] = viability loss in pontine glioma line – cell-based, SU-DIPG-XVII, MIPE5.0, CellTiter-Glo, qHTS, dose response (AID 1347060; cut-off not given, nearly all actives have AC50 up to about 26 µM;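 on AC50: cells exposed to compound for 48 hours before viability readout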); conditions: CellTiter-Glo ATP luminescence
# [2] = viability loss in pontine glioma line – cell-based, SU-DIPG-XIII, MIPE5.0, CellTiter-Glo, qHTS, dose response (AID 1347064; cut-off not given, nearly all actives have AC50 up to about 23 µM;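 on AC50: cells exposed to compound for 48 hours before the viability read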); conditions: CellTiter-Glo ATP luminescence
# [3] = viability loss in pontine glioma line – cell-based, SU-DIPG-XXV, MIPE5.0, CellTiter-Glo, qHTS, dose response (AID 1347065; cut-off not given, nearly all actives have AC50 up to about 26 µM;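 further: cells exposed to compound for 48 hours before ATP readout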); conditions: CellTiter-Glo ATP luminescence
# [4] = JHH-DIPG-1 glioma cell viability, MIPE5.0 library, CellTiter-Glo luminescence, qHTS (AID 1347067; cut-off not given, nearly all actives have AC50 up to about 26 µM;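 further: cells exposed to compound for 48 hours before readout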); conditions: JHH-DIPG-1 glioma viability, CellTiter-Glo ATP luminescence
# [5] = growth inhibition of DIPG cells – cell-based, MIPE5.0 library, qHTS (AID 1347068; cut-off not given, nearly all actives have IC50 up to about 30 µM); conditions: SU-DIPG-XXV viability
# [6] = drug combination growth inhibition, ovarian cancer – cell-based, oncology-focused library, rucaparib conditional, profiling panel (AID 1508598); conditions: patient-derived ovarian cancer cells, CellTiter-Glo viability, 144 h, stronger effect = lower value
# [7] = growth inhibition, single agent or in combination, cell-based, chromothripsis tumors, cisplatin or BGB combos (AID 1671449; in the data active means inhibition above about 80%;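 further: cells exposed for 96 hours; 0% = vehicle DMSO and 100% = killing by high DMSO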); conditions: LFS_MB_P medulloblastoma cells
# [8] = growth inhibition, single agent and combos, cell-based, chromothripsis tumors, cisplatin or BGB combos (AID 1671450; in the data active means inhibition above about 80%;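 further: cells exposed to compound for four days; 0% = vehicle DMSO and 100% = cell killing by high DMSO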); conditions: HDN33 neuroblastoma cells, stronger effect = higher value
# [9] = growth inhibition, single agents and combos, ICB984, cell-based, cisplatin or BGB combos, synergistic combos for chromothripsis tumors (AID 1671451; call rule not given here;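 further: cells exposed for 96 hours before readout; 0% = vehicle DMSO and 100% = killing by high DMSO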); conditions: ICB984 medulloblastoma cells, drug combinations, stronger effect = higher value
# [10] = growth inhibition, single agents and combos, LFS_MB_1R, cell-based, cisplatin or BGB combos, synergistic combos for chromothripsis tumors (AID 1671452; in the data active means inhibition above about 80%;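 further: cells exposed for 96 hours before readout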); conditions: LFS_MB_1R medulloblastoma cells, stronger effect = higher value
# [11] = growth inhibition, single agents and combos, HTB85, cell-based, BGB or cisplatin IC20 combos, synergistic combos for chromothripsis tumors (AID 1671453; in the data active means inhibition above about 80%;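 further: cells exposed for 96 hours before readout; 0% = vehicle DMSO and 100% = high DMSO killing control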); conditions: HTB85 osteosarcoma cells, drug combinations, stronger effect = higher value
# [12] = growth inhibition, single agents and combos, CRL2098, cell-based, BGB or cisplatin IC20 combos, synergistic combos for chromothripsis tumors (AID 1671454; in the data active means inhibition above about 80%;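 further: cells exposed for 96 h before readout; 0% = vehicle DMSO and 100% = killing by high DMSO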); conditions: CRL2098 osteosarcoma cells, drug combinations, stronger effect = higher value
# [13] = growth inhibition, single agents and combos, HD-MB03, cell-based, BGB or cisplatin IC20 combos, synergistic combos for chromothripsis tumors (AID 1671455; in the data active means inhibition above about 83%;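 further: 0% = vehicle DMSO and 100% = high DMSO as cytotoxic control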); conditions: HD-MB03 medulloblastoma cells, stronger effect = higher value
# [14] = growth inhibition, single agents and combos, UWB1.289, cell-based, BGB or cisplatin combos, synergistic combos for chromothripsis tumors (AID 1671456; in the data active means inhibition above about 80%;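 further: cells exposed to compound for four days; 0% = vehicle DMSO and 100% = killing by high DMSO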); conditions: UWB1.289 ovarian carcinoma cells, stronger effect = higher value
# [15] = growth inhibition, MDA-MB-436, cell-based, BGB or cisplatin combos, synergistic combos for chromothripsis tumors (AID 1671458; call rule not given here;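 further: cells exposed for 96 hours; 0% = vehicle DMSO and 100% = killing by high DMSO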); conditions: MDA-MB-436 breast carcinoma growth inhibition, drug combinations, stronger effect = higher value
# [16] = BT084 cell growth, single and combined drugs, ICGC_MB145, cisplatin and BGB IC40 combos (AID 1671461; in the data active means inhibition above about 80%;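 further: cells exposed to drugs for 96 hours; 0% = vehicle DMSO and 100% = high DMSO full killing control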); conditions: BT084 medulloblastoma cells, drug combinations, stronger effect = higher value
# [17] = RCMB18 cell growth, single agent and combined, cisplatin and BGB IC40 combos (AID 1671462; in the data active means inhibition above about 80%;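 further: cells exposed to compound for four days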); conditions: RCMB18 medulloblastoma cells, stronger effect = higher value
# [18] = CRL1545 cell growth, single agent and combined, cisplatin and BGB IC20 combos (AID 1671464; in the data active means inhibition above about 80%;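 further: cells exposed to compound for 96 hours before readout; 0% = vehicle DMSO and 100% = high DMSO killing control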); conditions: CRL1545 osteosarcoma cells, stronger effect = higher value
# [19] = measured here: combination with BGB IC40, at 0.05 µM
# [20] = measured here: with BGB IC20 combination, at 0.5 µM
# [21] = measured here: with cisplatin IC20 combination, at 0.5 µM
# [22] = measured here: combination with cisplatin, at 0.5 µM
smiles,measurement,setting,value
Cc1nnc(C(C)C)n1C1CC2CCC(C1)N2CC[C@H](NC(=O)C1CCC(F)(F)CC1)c1ccccc1 (stereo partly specified),outcome,[1],inactive
same,outcome,[2],inactive
same,outcome,[3],inactive
same,outcome,[4],inactive
same,outcome,[5],inactive
same,viability,"[6]; at 0.000305 µM, OCI-C5x cells, with rucaparib 10 µM, 100% = cells with rucaparib alone",106% (inactive)
same,viability,"[6]; at 0.000305 µM, OCI-C5x cells, without rucaparib",101% (inactive)
same,viability,"[6]; at 0.000305 µM, OCI-P5x cells, with rucaparib 20 µM, 100% = cells with rucaparib alone",85.1% (active)
same,viability,"[6]; at 0.000305 µM, OCI-P5x cells, without rucaparib",83.1% (active)
same,viability,"[6]; at 0.00122 µM, OCI-C5x cells, with rucaparib 10 µM, 100% = cells with rucaparib alone",107% (inactive)
same,viability,"[6]; at 0.00122 µM, OCI-C5x cells, without rucaparib",98.5% (active)
same,viability,"[6]; at 0.00122 µM, OCI-P5x cells, with rucaparib 20 µM, 100% = cells with rucaparib alone",86.3% (active)
same,viability,"[6]; at 0.00122 µM, OCI-P5x cells, without rucaparib",79.3% (active)
same,viability,"[6]; at 0.00488 µM, OCI-C5x cells, with rucaparib 10 µM, 100% = cells with rucaparib alone",105% (inactive)
same,viability,"[6]; at 0.00488 µM, OCI-C5x cells, without rucaparib",107% (inactive)
same,viability,"[6]; at 0.00488 µM, OCI-P5x cells, with rucaparib 20 µM, 100% = cells with rucaparib alone",86.7% (active)
same,viability,"[6]; at 0.00488 µM, OCI-P5x cells, without rucaparib",91.1% (active)
same,viability,"[6]; at 0.0195 µM, OCI-C5x cells, with rucaparib 10 µM, 100% = cells with rucaparib alone",113% (inactive)
same,viability,"[6]; at 0.0195 µM, OCI-C5x cells, without rucaparib",107% (inactive)
same,viability,"[6]; at 0.0195 µM, OCI-P5x cells, with rucaparib 20 µM, 100% = cells with rucaparib alone",90.9% (active)
same,viability,"[6]; at 0.0195 µM, OCI-P5x cells, without rucaparib",90.2% (active)
same,viability,"[6]; at 0.0781 µM, OCI-C5x cells, with rucaparib 10 µM, 100% = cells with rucaparib alone",117% (inactive)
same,viability,"[6]; at 0.0781 µM, OCI-C5x cells, without rucaparib",107% (inactive)
same,viability,"[6]; at 0.0781 µM, OCI-P5x cells, with rucaparib 20 µM, 100% = cells with rucaparib alone",96% (active)
same,viability,"[6]; at 0.0781 µM, OCI-P5x cells, without rucaparib",94% (active)
same,viability,"[6]; at 0.313 µM, OCI-C5x cells, with rucaparib 10 µM, 100% = cells with rucaparib alone",111% (inactive)
same,viability,"[6]; at 0.313 µM, OCI-C5x cells, without rucaparib",99.8% (active)
same,viability,"[6]; at 0.313 µM, OCI-P5x cells, with rucaparib 20 µM, 100% = cells with rucaparib alone",95.9% (active)
same,viability,"[6]; at 0.313 µM, OCI-P5x cells, without rucaparib",94.1% (active)
same,viability,"[6]; at 1.25 µM, OCI-C5x cells, with rucaparib 10 µM, 100% = cells with rucaparib alone",118% (inactive)
same,viability,"[6]; at 1.25 µM, OCI-C5x cells, without rucaparib",108% (inactive)
same,viability,"[6]; at 1.25 µM, OCI-P5x cells, with rucaparib 20 µM, 100% = cells with rucaparib alone",98.8% (active)
same,viability,"[6]; at 1.25 µM, OCI-P5x cells, without rucaparib",93.2% (active)
same,viability,"[6]; at 5 µM, OCI-C5x cells, with rucaparib 10 µM, 100% = cells with rucaparib alone",108% (inactive)
same,viability,"[6]; at 5 µM, OCI-C5x cells, without rucaparib",112% (inactive)
same,viability,"[6]; at 5 µM, OCI-P5x cells, with rucaparib 20 µM, 100% = cells with rucaparib alone",96.7% (active)
same,viability,"[6]; at 5 µM, OCI-P5x cells, without rucaparib",95.4% (active)
CC(=O)[C@]1(N)Cc2c(O)c3c(c(O)c2[C@@H](O[C@H]2C[C@H](O)[C@H](O)CO2)C1)C(=O)c1ccccc1C3=O,AC50,[1],16.6 µM (active)
same,AC50,[2],16.6 µM (active)
same,AC50,[3],20.9 µM (active)
same,AC50,[4],16.6 µM (active)
same,outcome,[5],inactive
same,inhibition,"[7]; at 0.5 µM, stronger effect = higher value",-12.9% (inactive)
same,inhibition,"[7]; measured here: combination with BGB IC20, at 0.005 µM",-16.8%
same,inhibition,"[7]; measured here: combination with BGB IC40, at 0.005 µM",-30.9%
same,inhibition,[7]; [19],-51.9%
same,inhibition,"[7]; measured here: combination with cisplatin, at 0.5 µM, stronger effect = higher value",-19.4%
same,inhibition,"[7]; measured here: combination with cisplatin, at 5 µM, stronger effect = higher value",104%
same,inhibition,"[8]; BGB combo, at 5 µM",96.4%
same,inhibition,[8]; at 0.5 µM,-0.33% (inactive)
same,inhibition,"[8]; cisplatin combo, at 5 µM",97.3%
same,inhibition,[8]; [20],0.353%
same,inhibition,[8]; [21],-4.83%
same,inhibition,"[8]; single agent, at 5 µM",98.2%
same,inhibition,"[9]; BGB IC20 combo, at 0.005 µM",2.76%
same,inhibition,"[9]; BGB IC40 combo, at 0.005 µM",-3.55%
same,inhibition,"[9]; BGB IC40 combo, at 0.05 µM",86.2%
same,inhibition,[9]; at 0.5 µM,-21.5% (inactive)
same,inhibition,"[9]; cisplatin combo, at 0.05 µM",85.8%
same,inhibition,"[9]; cisplatin combo, at 0.5 µM",-10.1%
same,inhibition,"[9]; cisplatin combo, at 5 µM",-12.5%
same,inhibition,"[9]; measured here: 5 uM single agent, at 5 µM",-13.2%
same,inhibition,[10]; at 0.5 µM,-7.63% (inactive)
same,inhibition,[10]; [19],-7.53%
same,inhibition,[10]; [22],-2.7%
same,inhibition,"[10]; measured here: combination with cisplatin, at 5 µM",81.1%
same,inhibition,[11]; at 0.5 µM,-1.28% (inactive)
same,inhibition,"[11]; measured here: with BGB IC20, at 0.5 µM",3.02%
same,inhibition,"[11]; measured here: with BGB IC20, at 5 µM",79.1%
same,inhibition,"[11]; measured here: with cisplatin IC20, at 0.5 µM",-5.97%
same,inhibition,"[11]; measured here: with cisplatin IC20, at 5 µM",82.6%
same,inhibition,"[11]; single agent, at 5 µM",81.3%
same,inhibition,[12]; at 0.5 µM,-28.4% (inactive)
same,inhibition,"[12]; measured here: combination with BGB at IC20, at 0.5 µM",-13.2%
same,inhibition,"[12]; measured here: combination with cisplatin at IC20, at 0.5 µM",-55.8%
same,inhibition,[13]; at 0.5 µM,-4.21% (inactive)
same,inhibition,"[13]; measured here: combo with BGB at IC20, at 0.5 µM",5.01%
same,inhibition,"[13]; measured here: combo with cisplatin at IC20, at 0.5 µM",-12.8%
same,inhibition,[14]; at 0.5 µM,13.8% (inactive)
same,inhibition,"[14]; measured here: inhibition with BGB combination, at 0.05 µM",-13.2%
same,inhibition,"[14]; measured here: inhibition with cisplatin combination, at 0.05 µM",8.23%
same,inhibition,[15]; at 0.5 µM,-0.11% (inactive)
same,inhibition,"[15]; measured here: BGB combination, at 0.5 µM",-3.77%
same,inhibition,"[15]; measured here: BGB combination, at 5 µM",73.9%
same,inhibition,"[15]; measured here: cisplatin combination, at 0.5 µM",-8.99%
same,inhibition,"[15]; measured here: cisplatin combination, at 5 µM",84%
same,inhibition,[16]; at 0.5 µM,22.6% (inactive)
same,inhibition,"[16]; cisplatin combination, at 0.5 µM",-12.8%
same,inhibition,"[16]; cisplatin combination, at 5 µM",84.4%
same,inhibition,"[16]; measured here: BGB IC40 combination 0.05 uM, at 0.05 µM",-38.7%
same,inhibition,"[16]; single agent, at 5 µM",86.5%
same,inhibition,[17]; at 0.5 µM,9% (inactive)
same,inhibition,"[17]; cisplatin combo, at 5 µM",89.6%
same,inhibition,"[17]; measured here: BGB IC40 combination, at 0.05 µM",-27.7%
same,inhibition,[17]; [22],31.1%
same,inhibition,"[17]; single agent, at 5 µM",89.9%
same,inhibition,[18]; at 0.5 µM,20% (inactive)
same,inhibition,[18]; [20],-1.69%
same,inhibition,[18]; [21],29.7%
same,inhibition,"[18]; single agent, at 0.05 µM",22.1%
same,inhibition,"[18]; single agent, at 5 µM",90.1%
